From PubChem
Pf growth 48h: inhibits P. falciparum growth in the first generation, 48 h | P. falciparum luciferase growth in erythrocytes, 48 h | Potency, µM (doses to about 28.7 µM), hits mostly inhibitors | AID 504832 | 5.9% of 310,000 active
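Growth was read as firefly luciferase luminescence after a 48 h, 37 C, 5% CO2 exposure of compounds to reporter-bearing P. falciparum cultures (0.1% parasitemia, 2% hematocrit final) in Albumax-supplemented RPMI 1640.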
Pf growth 96h: inhibits malaria parasite growth, 96 h | 6.9% of 320,000 active | Potency, µM (top dose mostly 28.7 µM), usual class: inhibitors | P. falciparum luciferase reporter growth, 96 h
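Delayed-death screen, second-generation endpoint: infected erythrocytes, 2% hematocrit, 0.05% parasitemia final; 96 hours at 37 C, 5% CO2; luciferase detection reagent; luminescence decrease equals reduced growth.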
Sm TGR block: inhibitors of Schistosoma mansoni thioredoxin glutathione reductase; Q962Y6; purified TGR, DTNB reduction, TNB absorbance 405 nm; Potency, µM (top dose mostly 114 µM), usual class: inhibitors; 3% of 360,000 active; AID 485364; further: nearly all actives have a fitted effect of over 60% in size
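First, TGR (20 nM dispensed) and NADPH were mixed with compound. Second, a 15 min room-temperature incubation followed. Third, further NADPH and then DTNB were added to start the reaction. Finally, TNB absorbance was monitored kinetically.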
Shiga inhibitor: blocks Shiga toxin action in Vero cells. Vero cells, Shiga toxin protein synthesis inhibition reporter. inhibition, % at 38.7 µM. 9.2% of 290,000 active; in the data active means inhibition mostly above about 28%, no sharp cut-off; inactive means mostly below about 43%
CHX counter: counter-screen for Shiga toxin inhibitors: cycloheximide protein synthesis inhibition; cell reporter, cycloheximide protein synthesis inhibition counterscreen; max response, %; 12% of 300,000 active; in the data active means max response mostly above about 13%, no sharp cut-off; inactive means mostly below about 14%; further: read at 38.3 µM for the half of the compounds with a filed dose
NS1 inh: blocks influenza NS1 protein function | Potency, µM (top dose mostly 46.1 µM) | 0.4% of 270,000 active | AID 2326; calls by dose curve; further: actives are rising curves; nearly all actives have a fitted effect of over 50% in size
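In this qHTS, NS1 from influenza A is expressed in budding yeast, where it slows growth. Cells are switched from glucose to 2% galactose medium (pH 6.0, -URA), treated with compound, and growth recovery is read at OD600.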
Each line names hits and unclear results; the compound was inactive in the other large screens. Most compounds without a hit are left out; they make up all but 21% or so of the library. Unless noted, the call rests on the fitted dose curve; in most records, active means well fitted curve in the direction sought with a large enough effect; inconclusive means small, poorly fitted or top-dose-only effect, or another doubt; inactive means no such curve, though single readings can be large; an effect the other way counts as inactive or inconclusive.

CSc1ccccc1C(=O)Nc1nc2ccccc2[nH]1	Shiga inhibitor 73, CHX counter 39 (no result: NS1 inh)
COc1ccc(C(=O)N/N=C(\C)CC(=O)Nc2ccc(N(C)C)cc2)c(OC)c1	Pf growth 96h inconclusive (no result: Shiga inhibitor)
Cc1ccccc1NC1=C(Cl)C(=O)N(C2CCCCC2)C1=O	Pf growth 48h inconclusive, Pf growth 96h inconclusive, CHX counter 13
CCC(C)c1ccccc1NC(=O)COC(=O)c1ccc(N2CCCC2)c([N+](=O)[O-])c1 (centres undefined)	none
Cc1ccc(NC(=O)CNc2cccc(S(=O)(=O)N3CCCC3)c2)cc1F	Pf growth 48h 9.3µM, Pf growth 96h 5.2µM (no result: Shiga inhibitor, CHX counter, NS1 inh)
CC(C)CNS(=O)(=O)c1ccc(CCC(=O)Nc2cc(Cl)ccc2Oc2ccccc2)cc1	Pf growth 96h 4.15µM (no result: Pf growth 48h)
CCCCCCCN1C2=NCCCN2c2ccccc21	Pf growth 48h 2.94µM
O=C1OCc2cccc3cccc1c23	none
COc1ccccc1CC(NC(C)=O)C(=O)NC1CCN(C(=O)Nc2cccc(F)c2)CC1 (centres undefined)	Pf growth 96h 1.3µM
CCOC(=O)c1cc(CC)sc1NC(=O)c1ccc2c(c1)OCCO2	none (no result: Pf growth 96h)
O=C(CCS(=O)(=O)Cc1ccccc1F)N1CCc2ccccc2C1	none
CCOc1ccccc1NC(=O)CN(CCc1ccccc1)S(=O)(=O)c1ccc(C)cc1	none (no result: Pf growth 48h, Pf growth 96h, Shiga inhibitor, CHX counter, NS1 inh)
CC(=O)Nc1nc2c(C)cc(NC(=O)C3CCCCC3)cc2s1	Shiga inhibitor 73.9, CHX counter 32.0
CCCOC1CCCN(C(=O)CCc2nnc(Cc3cccc(C)c3)o2)C1 (centres undefined)	Shiga inhibitor 95, CHX counter 47
CC(=O)Oc1ccc(OC(C)=O)c(S(=O)(=O)c2ccc(C)c(C)c2)c1	Pf growth 96h 12µM, Sm TGR block inconclusive
COc1ccc(C(=O)/C=C/C(=O)N(CC(=O)NC2CCCCC2)Cc2ccc(F)cc2)c(O)c1	Pf growth 48h 9.3µM, Pf growth 96h 2.3µM, Sm TGR block 3.5µM
CCc1cc(C(=O)c2ccccc2)c(N)s1	Pf growth 96h inconclusive
O=C(CN1C2=NCCCN2c2ccccc21)c1ccc2c(c1)OCO2	Pf growth 96h inconclusive
CC(C)CCOc1ccc(/C=N/N2C(=O)CSC2=S)cc1	none
CN(C)c1ccc(C2Nc3ccccc3C(=O)N2CCCN2CCOCC2)cc1 (centres undefined)	Pf growth 48h inconclusive, Pf growth 96h inconclusive, Shiga inhibitor 43.0, CHX counter 30.6
S=C1NC[C@H](c2ccccc2)N1CCCCC1CCCCC1	Pf growth 48h 11.7µM, Pf growth 96h 6.57µM
COc1ccc2occ(C(=O)c3ccc(N)cc3)c2c1	Shiga inhibitor 71, CHX counter 39
COc1ccccc1NC(=O)NCc1ccc(C)n1C	Pf growth 48h inconclusive, Sm TGR block 40µM
COC(=O)CCCC1=CC2=C(c3ccccc3)C(=O)C(C)(OC(=O)C3CCCC3)C(=O)C2=CN1C1CCCCC1 (centres undefined)	Pf growth 48h 10.4µM, Pf growth 96h inconclusive, Sm TGR block 20µM
CSc1nc2ccc(NC(=O)C3CCCO3)cc2s1 (centres undefined)	Pf growth 96h inconclusive, Shiga inhibitor 112, CHX counter 40
CC1=C(C(=O)NC2CCCCC2C)C2(CCC(C)CC2)OC1=O (centres undefined)	Pf growth 48h 9.3µM, NS1 inh inconclusive
COc1ccc(NC(=O)C(NC(=O)CC2NC(=O)NC2=O)c2ccccc2)cc1 (centres undefined)	none
COCCOC(=O)c1[nH]c2c(c1C)C(=O)CC(c1ccco1)C2 (centres undefined)	Pf growth 48h inconclusive, Sm TGR block 44.7µM
O=C(NC(=S)N1CCN(c2nc(-c3ccccc3)cs2)CC1)c1cccnc1	Pf growth 48h 10µM, Pf growth 96h inconclusive
O=C(c1ccc(Cl)s1)N1CCN(c2nc3ccccc3s2)CC1	none (no result: Pf growth 48h)
COc1ccccc1NC(=O)c1ccc2c(c1)CCN2S(C)(=O)=O	none (no result: Shiga inhibitor)
COc1ccc(OC)c(N(/C(N)=N/c2nc(C)cc(C)n2)S(=O)(=O)c2ccc(NC(C)=O)cc2)c1	none
CC/C(Cc1ccccc1)=N\NC(=O)c1cc(C)oc1C	none
COC(=O)c1ccc(NC(=O)Cc2ccc(C)cc2)cc1	none (no result: Pf growth 48h)
Clc1cccc(C2Nc3cccc4cccc(c34)N2)c1	Pf growth 48h 7.38µM, Sm TGR block 3.16µM
CC(=O)c1ccc(OCc2cc(C(=O)NC(C)c3cnn(C)c3)no2)cc1 (centres undefined)	Shiga inhibitor 94, CHX counter 37
Cc1cccc(C(=O)NCC(c2ccc3c(c2)OCO3)N2CCN(c3ccccc3F)CC2)c1 (centres undefined)	none (no result: Pf growth 48h, Pf growth 96h, Shiga inhibitor, CHX counter, NS1 inh)
Cc1ccc(S(=O)(=O)N(CC(=O)NC2CCCC2)c2cccc(C)c2)cc1	Pf growth 48h inconclusive, Pf growth 96h inconclusive
CCOC(=O)C1CCCc2c1[nH]c1c(C(N)=O)cccc21 (centres undefined)	none (no result: Pf growth 48h)
CS(=O)(=O)c1ncc(N(Cc2ccco2)Cc2cccs2)c(C(=O)Nc2ccccc2F)n1	none (no result: Pf growth 48h, Pf growth 96h, Shiga inhibitor, CHX counter, NS1 inh)
COc1ccc(NC(=O)c2ccc(CN3CCN(c4ccccc4)CC3)cc2)cc1	Pf growth 48h inconclusive, Pf growth 96h inconclusive
Cn1c(SCC(=O)N2c3ccccc3Sc3ccccc32)nc2ccccc21	Pf growth 48h inconclusive, Pf growth 96h inconclusive
COc1ccc(O[C@H]2C=C[C@@H](c3ccccc3)O[C@@H]2COC(=O)CC/C(C)=N/O[C@H](C)c2cn([C@@H]3COC[C@H]3O)nn2)cc1	Pf growth 48h 14.7µM, Pf growth 96h inconclusive
O=C(CNS(=O)(=O)c1cccs1)NCCc1ccc(Cl)cc1	Pf growth 96h 13.1µM
C=CCOC(=O)C1=C[C@@H](c2ccc(Br)cc2)[C@H](CCCO)[C@@H](OCC)O1	Pf growth 48h inconclusive, Pf growth 96h 9.28µM
Cc1cc(C)cc(N2CC(c3nnc(NC(=O)c4ccco4)s3)CC2=O)c1 (centres undefined)	none (no result: Pf growth 48h, Pf growth 96h, Shiga inhibitor, CHX counter, NS1 inh)
Cc1cc(O)c(C(c2ccccc2Cl)N2CCN(c3ccccc3)CC2)c(=O)n1Cc1ccco1 (centres undefined)	Sm TGR block 2.82µM (no result: Pf growth 48h, Pf growth 96h, Shiga inhibitor, CHX counter, NS1 inh)
Cc1cc(C)c(S(=O)(=O)NCCc2cc3cc(C)c(C)cc3[nH]c2=O)c(C)c1	none (no result: Pf growth 48h, Pf growth 96h, Shiga inhibitor, CHX counter, NS1 inh)
[N-]=[N+]=NC1CC(CO)OC1n1ccc(=O)[nH]c1=O (centres undefined)	none
CCCCn1cnc2c([nH]c3cc(OC)ccc32)c1=O	none
Cc1ccc(S(=O)(=O)N2CCCOC2CNC(=O)C(=O)NC2CCCC2)cc1 (centres undefined)	none
